The values below come from PubChem BioAssay.

A number with no mark means an inactive call. Activity calls are given as the source filed them.

Sequence of Luciferin 4-monooxygenase (Photinus pyralis) (P08659 whole entry, looked up): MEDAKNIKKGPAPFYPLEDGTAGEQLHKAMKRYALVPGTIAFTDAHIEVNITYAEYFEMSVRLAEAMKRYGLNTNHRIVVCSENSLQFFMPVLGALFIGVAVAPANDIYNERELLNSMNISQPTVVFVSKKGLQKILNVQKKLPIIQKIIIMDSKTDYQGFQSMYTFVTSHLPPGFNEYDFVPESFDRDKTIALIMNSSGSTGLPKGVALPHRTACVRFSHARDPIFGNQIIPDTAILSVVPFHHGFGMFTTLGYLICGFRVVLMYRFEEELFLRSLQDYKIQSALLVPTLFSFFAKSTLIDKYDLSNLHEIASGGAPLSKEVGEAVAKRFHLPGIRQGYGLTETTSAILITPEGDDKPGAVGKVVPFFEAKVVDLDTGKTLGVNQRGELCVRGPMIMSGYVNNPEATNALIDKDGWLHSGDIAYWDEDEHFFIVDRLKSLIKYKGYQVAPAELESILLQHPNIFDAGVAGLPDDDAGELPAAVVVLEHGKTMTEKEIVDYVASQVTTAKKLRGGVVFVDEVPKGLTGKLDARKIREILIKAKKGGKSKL

This assay concerns the target Luciferin 4-monooxygenase (Photinus pyralis) (UniProt P08659). The experiment in a line: inhibition of purified Photinus pyralis luciferase – biochemical, luminescence, purified enzyme, 2006 set, primary screen (AID 1141).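 Also: cell-free assay with purified firefly luciferase at 100 ng per well in PBS; test concentration not given here.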 The conditions noted are these: purified firefly luciferase, SteadyGlo luminescence, 30 min; higher = more signal, called active from +8 up or from −8 down.
In the case of `COC(=O)c1c2oc(c1C(=O)OC)C(=O)N(Cc1ccccc1)Cc1cn(nn1)C[C@H](Cc1ccccc1)NC(=O)N[C@H](CO)CC2`, the z-score is 0.978.

With `O=C1O[C@H](c2ccccc2)[C@H](c2ccccc2)N2[C@H]1[C@@H](C(=O)Nc1nc3ccccc3s1)[C@]1(C(=O)Nc3ccc(C#CC4(O)CCCCCC4)cc31)[C@H]2c1ccccc1OCCO`, the z-score is -0.62.

Turning to `O=C1O[C@@H](c2ccccc2)[C@@H](c2ccccc2)N2[C@@H](c3ccccc3OCCO)[C@]3(C(=O)Nc4ccc(C#CCCO)cc43)[C@@H](C(=O)N3CCCCCCC3)[C@H]12`, the z-score was 0.205.

With `CC(C)N1CC=CC23O[C@@H]4C=CCOC(=O)[C@@H]4[C@H]2C(=O)N(CCCO)[C@@H]3C1=O` (stereo not given in full), the z-score was -3.85.

For the compound `COc1ccc([Si](C)(C)[C@@H]2[C@@H](CC(=O)N(CCO)Cc3ccccc3)O[C@]3(C(=O)N(Cc4cccc(N5CCOC5=O)c4)c4ccccc43)[C@H]2C)cc1`, the z-score was 0.229.

In the case of `COC(=O)[C@@]1(Cc2ccc(F)cc2)[C@H]2c3cc(C(=O)N4CCCC4)n(CCN4CNCC4=O)c3C[C@H]2CN1C(=O)c1ccccc1`, the z-score is 2.51.

Consider `C=C[C@@H](COC(C)=O)N(C(=O)OC(C)(C)C)S(=O)(=O)c1ccc(Br)cc1`, for which the z-score is -0.149.

Consider `CN(C)C(=O)[C@]1(CCS(=O)(=O)c2ccccc2)N=C(c2ccc(OCCCO)cc2)O[C@@H]1c1ccccc1N=[N+]=[N-]`, for which the z-score is -12.3 (active).

Regarding `O=C1NC(=O)C2C1C=CC(C(O)c1ccco1)N2Nc1ccccn1` (stereo not given), the z-score was -1.42.

`C=CC[C@]1(C(=O)NCCN2CCOCC2)N=C(c2ccc(OCCCO)cc2)O[C@H]1c1ccccc1CN=[N+]=[N-]`: the z-score is -1.37.

For the compound `CCOC(=O)C[C@H]1[C@H](OC(=O)c2ccccc2-c2ccccc2)[C@@H](NC(=O)c2ccc(-c3ccccc3)cc2)c2cc(OCCCO)ccc2N1C(=O)c1ccc2ccccc2n1`, the z-score was 0.555.

For the compound `CCCC[C@@H](O)C1=C(COc2ccccc2)C[C@H]2C(=O)N(C)C(=O)[C@H]2[C@H]1CO`, the z-score is -0.475.

With `COCCOC(=O)N1C(=O)[C@@]2(c3cc(C#Cc4ccc(OC)cc4)ccc31)[C@H](C(=O)Nc1nc3ccccc3s1)[C@H]1C(=O)O[C@H](c3ccccc3)[C@H](c3ccccc3)N1[C@@H]2c1ccc(O)cc1`, the z-score was -0.0504.

With `COC1OC[C@]2(C)[C@H]3C4=C(CN2C(=O)OC(C)(C)C)[C@H](C)C(CO)C(CO)C4CC[C@@H]13` (stereo not given in full), the z-score is 0.0207.

On to `COCCCNC(=O)[C@]1(CCS(=O)(=O)c2ccccc2)N=C(c2ccc(OCCCO)cc2)O[C@@H]1c1ccccc1N=[N+]=[N-]`, for which the z-score is -10.1 (active).

Regarding `CCCNC(=O)[C@@]1(c2ccc([N+](=O)[O-])cc2)CC(=O)N(C2CCCCC2)[C@@H]1c1ccc(CO)cc1`, the z-score was -0.92.

In the case of `[N-]=[N+]=NCc1ccccc1C[C@@]1(C(=O)N2CCOCC2)N=C(c2ccc(OCCCO)cc2)O[C@@H]1c1ccccc1`, the z-score is -0.469.

For `NC(N)=NCCCn1cc(CNC(=O)[C@@H](N)Cc2ccccc2)nn1`, the z-score was 0.36.

As to `COC(=O)[C@@]1(Cc2ccc(OC)cc2)[C@H]2c3cc(C(=O)N(C)C)n(CCO)c3C[C@H]2CN1C(=O)c1ccccc1`, the z-score was 2.04.

For `COCCCNC(=O)[C@@]1(Cc2ccccc2CN=[N+]=[N-])N=C(c2ccc(OCCCO)cc2)O[C@H]1c1ccccc1`, the z-score is 0.094.

As to `C=C[C@@H](OC)[C@H](OC(=O)Nc1ccc(SC)cc1)c1ccc(O)c(F)c1`, the z-score is -1.59.

On to `CCCCCCCCCCC(O)C1C=CC2C(=O)N(C)C(=O)C2N1Nc1ccc([N+](=O)[O-])cc1[N+](=O)[O-]` (stereo not given), for which the z-score is 0.581.

Consider `O=C(NCc1ccccc1)[C@@H]1c2ccccc2C(=O)N(Cc2ccccc2C(F)(F)F)[C@H]1c1ccc(CO)cc1`, for which the z-score was -0.745.

In the case of `COCCOC(=O)N1C(=O)[C@@]2(c3cc(C#CCCO)ccc31)[C@H](C(=O)Nc1nc3ccccc3s1)[C@H]1C(=O)O[C@H](c3ccccc3)[C@H](c3ccccc3)N1[C@@H]2c1ccccc1OCCO`, the z-score is -0.551.

As to `COCCOC(=O)N1C(=O)[C@@]2(c3cc(C#CCC(C(=O)OC)C(=O)OC)ccc31)[C@H](C(=O)N1CCc3cc(OC)c(OC)cc3C1)[C@H]1C(=O)O[C@H](c3ccccc3)[C@H](c3ccccc3)N1[C@@H]2c1ccc(OCCO)cc1`, the z-score is -1.25.

In the case of `COc1ccc(CCNC(=O)[C@@]2(Sc3ccc(C)cc3)CC(=O)N(C3Cc4ccccc4C3)[C@@H]2c2ccc(CO)cc2)cc1`, the z-score was 0.529.

Take `CC1=C([C@H](O)CCc2ccccc2)[C@H](CO)[C@@H]2C(=O)N(C)C(=O)[C@@H]2C1`: the z-score was -1.01.

On to `COc1ccccc1CN1C(=O)c2ccccc2[C@@]2(Cc3ccccc3N(CC(F)(F)F)C2=O)[C@@H]1c1ccc(CO)cc1`, for which the z-score is 0.962.

For the compound `CC(C)(C)OC(=O)CC[C@]1(C(=O)NCc2ccccc2)N=C(c2ccc(OCCCO)cc2)O[C@H]1c1ccccc1CN=[N+]=[N-]`, the z-score is -2.11.

On to `O=C(NCC(F)(F)F)[C@@H]1c2ccccc2C(=O)N(Cc2ccc(OC(F)(F)F)cc2)[C@H]1c1ccc(CO)cc1`, for which the z-score is 1.36.

For `COc1ccc([Si](C)(C)[C@H]2[C@H](CCn3cc([C@H](O)c4ccccc4)nn3)O[C@@]3(C(=O)N(Cc4ccc(N5C(=O)c6cccc7cccc5c67)cc4)c4ccccc43)[C@@H]2C)cc1`, the z-score is -1.19.

Take `CCCCCCc1nc(C2CC2)cc2c1[Si](C(C)C)(C(C)C)O[C@H]2c1ccccc1`: the z-score was 0.747.

On to `COc1cc2c(cc1OC)CN(C(=O)[C@@H]1[C@H]3C(=O)O[C@H](c4ccccc4)[C@H](c4ccccc4)N3[C@H](c3ccc(OCCO)cc3)[C@@]13C(=O)Nc1ccccc13)CC2`, for which the z-score is -1.65.

As for `CCOC(=O)C[C@H]1[C@H](OC(=O)c2ccc(C(=O)c3ccccc3)cc2)[C@@H](NC(=O)Cc2ccc(OC)cc2)c2cc(OCCCO)ccc2N1C(=O)c1ccccc1`, the z-score was 0.449.

`Cc1cc(C)c(C(O)C2C=CC3C(=O)NC(=O)C3N2Nc2ccc(Cl)cc2Cl)c(C)c1` (stereo not given): the z-score is -1.43.
